Assay outcomes deposited in PubChem by Small Molecule Screening Facility, UW Madison.
Only a selection was taken, and hits are over-represented in it overall.
RMI-FANCM inh = disruptors of RMI1/RMI2 association with MM2 peptide – biochemical, fluorescence polarization, human, primary screen | RMI core complex (RMI1/RMI2) binding to FANCM MM2 peptide, human | RMI core complex with F-MM2 peptide; active compounds read low | FP signal (polarization) at 33 µM | actives 0.58% (n = 70,000) | AID 1159607, 2016; in the data active means FP signal below about 40
Numbers without * were called inactive; ! = not active in a repeat.

SMILES	RMI-FANCM inh
Cc1ccc(C(=O)NN2C(=O)/C(=C/c3ccc(N(C)C)cc3)SC2=S)cc1	104
CN1CCN(Cc2c(O)c(CN3CCN(C)CC3)c3oc(-c4ccccc4)cc(=O)c3c2O)CC1	59
O=C(Nc1nc(-c2ccc(Br)cc2)cs1)c1ccc2c(c1)OCCO2	84
O=C(O)/C=C/c1ccc(-c2ccc(F)cc2F)o1	59
Cc1ccc(S(=O)(=O)N2CCCC(c3nnc(-c4ccc5c(c4)OCO5)o3)C2)c(C)c1 (stereo unspecified)	63
COc1ccccc1Oc1c(C)oc2cc(OCC(N)=O)ccc2c1=O	65
COc1cn(CC(=O)Nc2ccc(Br)cc2)c(CN2CCC(C)CC2)cc1=O	57
O=C(Nc1ccc(Cl)cc1)Oc1ccc(-c2csnn2)cc1	45
O=C(Nc1cccc(-c2ccc3nnc(-c4cccnc4)n3n2)c1)c1ccc(F)cc1	143
O=Cc1cnc2ccccc2n1	59
COC(=O)c1ccc2c(c1)C(=O)/C(=C/c1ccccc1F)O2	14*
CCCCN1C(SCc2cccc(Br)c2)=NS(=O)(=O)c2ccccc21	64
O=C(O)C1=CC(=C(c2ccc(O)c(C(=O)O)c2)c2ccc(O)c(C(=O)O)c2)C=CC1=O	-9*
O=C1/C(=C\c2ccco2)SC(=S)N1CCS(=O)(=O)O	65
O=S(=O)(CCc1ccccc1)N1CCN(c2ccc(-c3ccco3)nn2)CC1	72
O=C(NCc1nnc(SCc2cccc([N+](=O)[O-])c2)o1)c1cccc(C(F)(F)F)c1	57
COc1cc(OC)cc(C(=O)NCC(c2cccc3ccccc23)N(C)C)c1 (stereo unspecified)	54*
O=c1c2cnn(-c3ccccc3)c2nnn1/N=C\c1ccc([N+](=O)[O-])cc1	43
O=C(CCS(=O)(=O)c1ccc(F)cc1)Nc1nnc(-c2cccnc2)o1	57
N#Cc1c(-c2cccnc2)c2c([nH]c1=O)-c1ccccc1SC2	33*
NC(=O)C1Cc2ccccc2N1C(=O)C1CC1 (stereo unspecified)	66
CCOC(=O)c1nc2ccccc2c(=O)n1/N=C\c1cc(Cl)cc(Cl)c1O	58
CC(C)N1CCC(CNS(=O)(=O)c2cccc3ccccc23)CC1	74
COc1ccc(-c2cc(-c3ccc(Cl)cc3)nc3sc(C(=O)N4CCOCC4)c(N)c23)cc1	-18*
COc1ccc(CNc2nc(C(F)(F)F)nc(C)c2C)cc1	54
SMILES	RMI-FANCM inh
O=[N+]([O-])c1ccc(Sc2ccc(Cl)cc2Cl)c2nonc12	33*
NC(=O)c1ccccc1NC(=O)Cc1csc(Nc2cccc(C(F)(F)F)c2)n1	66
CC(C)(C)NC(=O)Nc1nnc(SCC(=O)Nc2ccccc2C(F)(F)F)s1	55
O=C(NCc1ccc2[nH]c3c(c2c1)CCCC3)c1cccs1	45
Cc1sc2nc(SCC(=O)N3CCN(c4nnnn4-c4ccccc4)CC3)n(-c3ccccc3)c(=O)c2c1C	77
CCN(Cc1ccccc1)C(=O)CCN1C(=O)/C(=C\c2ccco2)SC1=S	22*
COc1ccc(Cl)cc1NC(=O)CSc1ncnc2c1cnn2-c1ccc(C)cc1C	58
CCOC(=O)Cc1csc(NC(=O)c2csc(Nc3ccccc3)n2)n1	68
C=C(C)Cn1c(SCC(=O)N2CCc3ccccc32)nc2sc3c(c2c1=O)CCC3	70
Cc1[nH]c2ccccc2c1C(c1ccc(C(C)C)cc1)c1c(C)[nH]c2ccccc12	29*
Cc1nn(-c2ccccc2)c(C)c1/C=N/NC(=O)CCn1cnc2ccccc21	57
C/C(=N/OC(=O)c1ccccc1)c1ccc([N+](=O)[O-])cc1	61
COc1ccc(Cl)cc1S(=O)(=O)N1CCN(c2ccc(-c3ccncc3)nn2)CC1	27*
COC(=O)Nc1cccc(N2CCCCC2=O)c1	65
Cc1cc(N2CCN(CC(=O)Nc3ccc4c(c3)OCCO4)CC2)c2ccccc2n1	60
O=C(Nc1cccs1)N1CCn2cccc2C1c1ccc(F)cc1 (stereo unspecified)	15*
COc1ccc(SCC(=O)Nc2ccc3c(c2)C(=O)N(C)C3=O)cc1	66
O=C(/C=C/C1=Cc2ccccc2OC1)Nc1nccs1	76
CCC(=O)Nc1ccc(SCC(=O)Nc2cc(OC)ccc2OC)nn1	68
COC(=O)c1ccc2nsnc2c1	61
O=[N+]([O-])c1ccc(SCCOS(=O)(=O)c2cccc(C(F)(F)F)c2)c2nonc12	46
COc1ccc(S(=O)(=O)Nc2cc(-c3c(O)ccc4ccccc34)c(O)c3ccccc23)cc1	58
CCc1c(C)c(C#N)c2nc3ccccc3n2c1N	66
C#CC(C)(CC)OCC(O)CN1CCN(Cc2ccc3c(c2)OCO3)CC1 (stereo unspecified)	61
Oc1ccc2nc(N3CCN(c4ccccc4)CC3)sc2c1	65
SMILES	RMI-FANCM inh
COc1ccc(CC(=O)Nc2nnc(-c3ccc(S(=O)(=O)N(C)C)cc3)o2)cc1C	63
Cc1cc(NC(=O)COc2ccccc2F)n(-c2nc3c(cnn3-c3cccc(Cl)c3)c(=O)[nH]2)n1	64
COC(=O)Nc1nc(CC(=O)N2CCN(c3ncccn3)CC2)cs1	65
O=C(Nc1nc(-c2ccc(Br)cc2)cs1)c1ccc(Oc2ccc(C(=O)Nc3nc(-c4ccc(Br)cc4)cs3)cc2)cc1	58
O=C(CSC1=NS(=O)(=O)c2cc(Cl)ccc2N1)N1CCc2ccccc21	51
CCOc1ccc(-c2nc(NC(=O)c3ccc(N4C(=O)CCC4=O)cc3)sc2C)cc1	57
c1ccc(Oc2cccc(Oc3ccccc3)c2)cc1	58
O=Cc1cccc2cccnc12	60
COCCN1CCCc2ccc(NS(=O)(=O)c3ccc(F)cc3F)cc21	18*
CCOC(=O)c1c(NC(=O)c2ccc3ncsc3c2)sc2c1CCN(C(=O)OCC)C2	-5*
COC(=O)c1ccc2c(c1)C(=O)/C(=C/c1ccc(O)c(OC)c1)O2	72
O=C(Nc1cccc(Cl)c1)c1ccc(Br)o1	64
Cc1ccc(NC(=O)Cn2nc(C3CCCN(S(C)(=O)=O)C3)n(C)c2=O)c(C)c1 (stereo unspecified)	60
Cn1c(-c2ccccc2)c[nH]c1=S	60
O=c1cc(CN2CCOCC2)c2cc3c(cc2o1)CCC3	57
O=C(CCN1CCN(Cc2ccccc2)CC1)N1N=C(c2ccccc2)CC1c1cccc([N+](=O)[O-])c1 (stereo unspecified)	63
C[C@H](CCC(=O)O)[C@H]1CCC2C3C(CC[C@@]21C)[C@@]1(C)CC[C@@H](O)C[C@H]1C[C@@H]3O (stereo partly specified)	63
COC(=O)N1CCc2c(sc(NC(=O)c3ccccc3)c2-c2nc3ccccc3s2)C1	70
Cc1onc(-c2ccccc2)c1C(=O)NC1C(=O)N2[C@@H]1SC(C)(C)[C@@H]2C(=O)O (stereo partly specified)	9*
O=C(NCc1ccco1)C(=O)Nc1ccc2c(c1)N(S(=O)(=O)c1cccs1)CCC2	53
COC(=O)c1ccc(CSc2nc(=O)n3ccc(C)cc3n2)o1	48
Cc1coc2ccccc2c1=O	63
NC(=O)C1Cc2ccccc2N1C(=O)Nc1cccs1 (stereo unspecified)	28*
